According to PubChem BioAssay AID720523 (National Center for Advancing Translational Sciences (NCATS), 2013):
Screen size: about 1,400 compounds; about 25 (2%) were called active. Not shown: some 19% with an inconclusive outcome. Calls come from the whole dose curve; as a rule, active = well fitted inhibition curve with a large enough effect; inconclusive = small, poorly fitted or top-dose-only effect; inactive = flat fitted curve, though single readings scatter. These entries were drawn from the full list.

Assay: Nrf2 qHTS screen for inhibitors: A549 ARE-Fluc Cytotoxicity Counterscreen for Hit Validation
Conditions: A549 ARE-Fluc cells; series mostly up to 46.1 µM
Source text: Nrf2 is a transcription factor that maintains cellular redox homoestasis and protects cells from xenobiotics. Nrf2 binds to the antioxidant response element (ARE) to induce gene expression of a broad spectrum of genes that encode for antioxidants. […] Finding a small molecule that act as an inhibitor of Nrf2 function would represent a novel therapeutic target that could lead to improvement in survival of patients undergoing chemo- and/or radio- therapy.
In collaboration with the Biswal laboratory, a cell based, luminescence assay (BugLite) was developed to detect the Nrf2 activity using the A549 ARE_Fluc cells (AID 504648). This assay was coupled with a fluorescence based (CellTiter Fluor) cytotoxicity assay to identify and exclude toxic compounds. This coupled assay was used to evaluate selected compounds for hit validation. The data herein is the result of the CellTiter Fluor assay where decrease in fluorescence signal = cytotoxicity. Inactivity is the desired outcome for this assay.
NIH Chemical Genomics Center [NCGC]
NIH Molecular Libraries Probe Centers Network [MLPCN]
Assay Submitter (PI): Shyam Biswal, Johns Hopkins University
[1] Shibata T., et al., Genetic alteration of Keap1 confers constitutive Nrf2 activation and resistance to chemotherapy in gallbladder cancer. Gastroenterology, 2008.
[2] Sjoblom T., et al., The consensus coding sequences of human breast and colorectal cancers. Science, 2006.
Five uL of cell suspension was dispensed into 1536-well white TC-treated plate using the Kalypsys dispenser to achieve a density of 5000 cells/well in all columns except column 1. The plates were incubated at 37deg C at 5% CO2 for 2 hours before 23 nL of compounds were added with the Kalypsys pin tool equipped with a 1,536-pin array. The control compounds Budesonide and Staurosporine were added at a concentration of 2mM. Budesonide was also added as a 1:10 titration, starting at 200uM, to achieve the dose-response control signal. The plates were incubated for 18-24 hour at 37deg C, 5% CO2 followed by a 5ul addition of 5% FBS OPTI-MEM growing media in column 1 as negative control. One microliter of 5x CellTiter Fluor (Promega) was added to each well and the assay plates were incubated at 37deg C, 5% CO2 for 30 minutes. The fluorescence signal was read using the PerkinElmer ViewLux plate reader (Ex = 405 nm /Em = 525 nm) for a 3 second exposure. After the signal was taken, 3 uL of 3x BugLite was dispensed into all wells. The plates were then incubated at room temperature for 15 minutes. A second ViewLux read (40 sec exposure) was performed to detect the luminescence signal. Cytotoxicity was assessed through the first fluorescent read while biochemical activity against Nrf2 was measured in the luminescent read. The data was normalized to the positive and negative controls.

Structure (SMILES)	outcome
CCC(C)N1C(=O)S/C(=C/c2ccc(Sc3nc4ccccc4[nH]3)o2)C1=O (stereo unspecified)	inactive
CC(C)(C)c1ccc(Oc2ccc(N)cc2)cc1	inactive
CCOc1ccc(S(=O)(=O)N2CCCCC2)cc1NC(=O)CN1CCCC1c1cccs1 (stereo unspecified)	inactive
O/N=C(\C[n+]1ccccc1)c1ccc(Br)cc1	inactive
COc1ccc(C(=O)C[n+]2ccc(N)c(C)c2C)cc1	inactive
Cc1csc[n+]1CCC1CCCCC1	inactive
CCCCNc1nc2c(c(=O)n(C)c(=O)n2C)n1Cc1cccc(OC)c1	inactive
COc1cccc(-c2nc(CS(=O)(=O)CC(=O)N3CCN(c4cc(C)ccc4C)CC3)c(C)o2)c1	inactive
CC(C)Cn1c(N)c(C(=O)COC(=O)CN2C(=O)C3CC=CCC3C2=O)c(=O)n(C)c1=O (stereo unspecified)	inactive
O=C1C=C(c2ccnc3cc(Cl)ccc23)C[C@@H](c2ccc3c(c2)OCO3)C1	inactive
CN(Cc1cccnc1)C(=O)c1cc(COc2ccc3ncccc3c2)on1	inactive
Cc1ccc(NS(=O)(=O)c2cccs2)cc1S(=O)(=O)N1CCCCCC1	inactive
CC(=O)OC(C)C[N+](C)(C)C (stereo unspecified)	inactive
Cn1nccc1C(=O)NC1CCCc2c1cnn2-c1ccc(F)cc1F (stereo unspecified)	inactive
COCCn1c(SCC(=O)Nc2ccccc2F)nc2c(c1=O)SCC2	inactive
CC(=O)N1c2ccc(S(=O)(=O)N3CCCC(C(=O)Nc4cccc(Cl)c4)C3)cc2CC1C (stereo unspecified)	inactive
CC1CCCN(S(=O)(=O)c2ccc(C(=O)Nc3nnc(-c4ccncc4)o3)cc2)C1 (stereo unspecified)	inactive
CC(=O)N1CCCc2cc(S(=O)(=O)N3CCCC(C(=O)N4CCN(c5cccc(Cl)c5)CC4)C3)ccc21 (stereo unspecified)	inactive
O=C(CN1C(=O)c2ccccc2S1(=O)=O)N1CCc2ccccc21	inactive
CC1(C)O[C@@H]2CC3C4C[C@H](F)C5=CC(=O)C=CC5(C)C4C(O)CC3(C)[C@]2(C(=O)CO)O1 (stereo partly specified)	inactive
Cc1ccc(NC(=O)C2CC(=O)N(c3ccc4c(c3)OCCO4)C2)cc1S(=O)(=O)N1CCCCCC1 (stereo unspecified)	inactive
C=CCC1(CC=C)CCCN1C(=O)c1cc(COc2ccc(-n3cncn3)cc2)on1	inactive
COc1ccc(CC(=O)Nc2nc(-c3ccc(F)c(F)c3)cs2)cc1OC	inactive
CC(C)(C)n1ncc2c(=O)n(Cc3ccc(C(=O)c4ccccc4)cc3)cnc21	inactive
Brc1c(CSc2nncc3ccccc23)nc2ccccn12	inactive
CCC(C)(C)c1ccc(Oc2ccc(NC(=O)COC(=O)C3=COCCO3)cc2)cc1	inactive

Structure (SMILES)	outcome
OCCCNc1nccc(-c2cc(Nc3cccc(Cl)c3)ncn2)n1	inactive
CC(=O)N1c2ccc(S(=O)(=O)N3CCCC(C(=O)NCc4ccc(Cl)cc4)C3)cc2CC1C (stereo unspecified)	inactive
Cc1cc(C)c(-c2csc(NC(=O)CCCc3nc4ccccc4c(=O)[nH]3)n2)c(C)c1	inactive
COc1ccc(CCNC(=O)c2ccc(CS(=O)(=O)c3ccc(Br)cc3)o2)cc1OC	inactive
Cc1cccc(N2CCN(C(=O)CCS(=O)(=O)c3ccc4c(c3)NC(=O)C(C)S4)CC2)c1C (stereo unspecified)	inactive
O=C(OCCOc1ccccc1Cl)c1cc(S(=O)(=O)N2CCCCC2)ccc1N1CCOCC1	inactive
Cc1nc(N2CCOCC2)c2c(C)c(C(=O)Nc3ccc(C(F)(F)F)cc3)sc2n1	inactive
Cc1ccc(S(=O)(=O)N2C[C@@H]3CCCC[C@@H]3[C@@H](C)[C@H]2c2cn(Cc3ccccc3)c3ccc(F)cc23)cc1	inactive
Cc1ccc(S(=O)(=O)N2CCN(c3ncnc4ccccc34)CC2)cc1	inactive
COc1ccc(OC)c(Cc2cnc3nc(N)nc(N)c3c2C)c1	inactive
O=C(Nc1ccncc1)c1c(F)cccc1F	inactive
O=C(Nc1ccc(Br)cn1)C1CCN(S(=O)(=O)c2cccs2)CC1	inactive
O=C(CCC(=O)N1CCN(S(=O)(=O)c2ccc(Cl)cc2)CC1)NCc1cccc(C(F)(F)F)c1	inactive
Cc1cc(C(=O)NC2CCCc3c2cnn3-c2cccc(C)c2C)c(C)o1 (stereo unspecified)	inactive
CCOC(=O)c1cnc(-n2nc(C)cc2C)nc1NNc1cc(C)nc(-c2ccccc2)n1	inactive
COc1ccc(N2CCN(C(=O)CSCc3nc(-c4ccccc4Cl)oc3C)CC2)cc1	inactive
CCCOc1ccc(Cc2c(Cl)nc(SC)nc2NC)cc1	inactive
O=c1[nH]c(SCc2cccc(F)c2)nc2ccccc12	inactive
O=C(CSc1nnc2c(n1)[nH]c1ccccc12)NC1CCCCC1	inactive
CCCN(c1ccc(C(C)C)cc1)S(=O)(=O)c1c(C)[nH]c(=O)[nH]c1=O	inactive
CC1CCN(S(=O)(=O)c2ccc(NC(=O)C3CC(=O)N(c4ccccc4)C3)cc2)CC1 (stereo unspecified)	inactive
CCCOc1ccc(C(=O)Nc2ccc3oc(-c4cccc(Cl)c4Cl)nc3c2)cc1	inactive
c1ccc(C(=NNc2nc3ccccc3s2)c2ccccn2)cc1	inactive
CCNS(=O)(=O)c1ccc(CCC(=O)N2CCN(c3cc(Cl)ccc3C)CC2)cc1	inactive
Cc1c(Cl)cccc1NC(=O)Cn1cc(C(=O)c2cccs2)c2ccccc21	inactive
